# In article PMC7862700, “An all-to-all approach to the identification of sequence-specific readers for epigenetic DNA modifications on cytosine”:
# Tests used:
# Experiment in all cases: DAPPL (digital affinity profiling via proximity ligation, sequencing); 10 mM Tris-HCl pH 7.5, 50 mM NaCl, 1 mM DTT, 4% glycerol, room temperature, 30 min; GST-TFs on glutathione beads, 16-mer random dsDNA library, 0.1% formaldehyde crosslink after washing; high values mean tight binding
# FEV = target: T1, FEV (Homo sapiens, UniProt Q99581 1-238); conditions: protein: recombinant; tags: N-terminal GST; dsDNA, one strand shown
# T1 sequence: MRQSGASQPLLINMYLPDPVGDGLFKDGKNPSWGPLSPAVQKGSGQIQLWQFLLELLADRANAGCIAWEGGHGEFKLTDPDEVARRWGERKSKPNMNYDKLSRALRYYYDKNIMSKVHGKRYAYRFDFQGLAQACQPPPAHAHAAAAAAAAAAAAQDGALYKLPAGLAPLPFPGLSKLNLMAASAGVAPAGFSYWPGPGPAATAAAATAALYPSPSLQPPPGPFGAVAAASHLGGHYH
# Method in brief: (§1)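 A tag-only sample was pooled with DNA-barcoded human transcription factors that had been expressed in yeast as GST fusions and captured on glutathione beads. The pools were incubated for 30 min at room temperature with 200 nmole of a random double-stranded 16-mer DNA library in Tris/NaCl/DTT/glycerol buffer, then washed, crosslinked with 0.1% formaldehyde, proximity-ligated (BsaI/T4 ligase, 1 h, 37 °C), PCR-amplified and sequenced on an Illumina NextSeq500. Binding signal is each hexamer's read frequency for a factor divided by its frequency for the tag-only sample.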
# ETV5 = ETV5 (Homo sapiens, UniProt P41161 1-510); conditions: protein: recombinant; tags: N-terminal GST; dsDNA, one strand shown
# Method in brief: as §1
# HSF1 = HSF1 (Homo sapiens, UniProt Q00613 1-529); conditions: protein: recombinant; tags: N-terminal GST; chain copies: 3; dsDNA, one strand shown
# Method in brief: as §1
# SPIC = target: T2, SPIC (Homo sapiens, UniProt Q8N5J4 1-248); conditions: protein: recombinant; tags: N-terminal GST; dsDNA, one strand shown
# T2 sequence: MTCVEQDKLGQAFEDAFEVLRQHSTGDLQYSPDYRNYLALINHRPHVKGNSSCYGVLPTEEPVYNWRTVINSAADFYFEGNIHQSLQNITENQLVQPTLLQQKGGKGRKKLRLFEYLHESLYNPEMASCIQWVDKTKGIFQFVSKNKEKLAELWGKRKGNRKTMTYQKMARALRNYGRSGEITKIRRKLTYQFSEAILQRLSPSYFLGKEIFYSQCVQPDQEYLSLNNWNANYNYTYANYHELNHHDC
# Method in brief: as §1
# ELF4 = ELF4 (Homo sapiens, UniProt Q99607 1-663); conditions: protein: recombinant; tags: N-terminal GST; dsDNA, one strand shown
# Method in brief: as §1
# ELK4 = target: T3, ELK4 (Homo sapiens, UniProt P28324-2 1-405); conditions: protein: recombinant; tags: N-terminal GST; dsDNA, one strand shown
# T3 sequence: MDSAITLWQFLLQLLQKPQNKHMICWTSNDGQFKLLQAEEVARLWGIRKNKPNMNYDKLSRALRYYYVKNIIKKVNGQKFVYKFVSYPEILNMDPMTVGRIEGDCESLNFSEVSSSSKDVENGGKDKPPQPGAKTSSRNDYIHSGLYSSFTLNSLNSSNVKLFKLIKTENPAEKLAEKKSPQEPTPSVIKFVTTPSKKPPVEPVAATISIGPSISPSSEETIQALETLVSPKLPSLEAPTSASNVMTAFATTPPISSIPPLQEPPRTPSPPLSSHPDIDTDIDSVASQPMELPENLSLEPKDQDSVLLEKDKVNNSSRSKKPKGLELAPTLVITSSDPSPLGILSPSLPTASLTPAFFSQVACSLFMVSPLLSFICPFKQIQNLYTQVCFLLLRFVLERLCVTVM
# Method in brief: as §1
# ETV2 = target: T4, ETV2 (Homo sapiens, UniProt O00321 1-342); conditions: protein: recombinant; tags: N-terminal GST; dsDNA, one strand shown
# T4 sequence: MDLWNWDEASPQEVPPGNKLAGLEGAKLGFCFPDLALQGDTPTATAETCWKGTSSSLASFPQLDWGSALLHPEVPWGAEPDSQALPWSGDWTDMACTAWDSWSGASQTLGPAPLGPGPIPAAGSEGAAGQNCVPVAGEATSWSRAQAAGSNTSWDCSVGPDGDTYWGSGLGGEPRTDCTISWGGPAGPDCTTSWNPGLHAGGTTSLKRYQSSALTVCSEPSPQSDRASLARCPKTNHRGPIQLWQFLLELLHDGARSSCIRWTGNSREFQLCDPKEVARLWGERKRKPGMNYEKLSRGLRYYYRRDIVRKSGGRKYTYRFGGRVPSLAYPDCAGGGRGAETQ
# Method in brief: as §1
# ELF3 = target: T5, ELF3 (Homo sapiens, UniProt P78545 1-371); conditions: protein: recombinant; tags: N-terminal GST; dsDNA, one strand shown
# T5 sequence: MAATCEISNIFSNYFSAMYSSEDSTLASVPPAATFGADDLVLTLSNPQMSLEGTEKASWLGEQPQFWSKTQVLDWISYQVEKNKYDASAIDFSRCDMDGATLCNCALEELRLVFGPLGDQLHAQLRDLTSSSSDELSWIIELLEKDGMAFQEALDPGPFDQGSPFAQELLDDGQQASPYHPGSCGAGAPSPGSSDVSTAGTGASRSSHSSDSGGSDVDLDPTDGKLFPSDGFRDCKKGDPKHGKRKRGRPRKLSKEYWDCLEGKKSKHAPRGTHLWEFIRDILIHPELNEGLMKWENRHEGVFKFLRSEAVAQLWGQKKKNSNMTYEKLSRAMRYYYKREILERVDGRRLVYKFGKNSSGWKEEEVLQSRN
# Method in brief: as §1
# CRX = CRX (Homo sapiens, UniProt O43186 1-299); conditions: protein: recombinant; tags: N-terminal GST; dsDNA, one strand shown
# Method in brief: as §1
# ETV1 = ETV1 (Homo sapiens, UniProt P50549 1-477); conditions: protein: recombinant; tags: N-terminal GST; dsDNA, one strand shown
# Method in brief: as §1
# ERF = target: T6, ERF (Homo sapiens, UniProt P50548 1-548); conditions: protein: recombinant; tags: N-terminal GST; dsDNA, one strand shown
# T6 sequence: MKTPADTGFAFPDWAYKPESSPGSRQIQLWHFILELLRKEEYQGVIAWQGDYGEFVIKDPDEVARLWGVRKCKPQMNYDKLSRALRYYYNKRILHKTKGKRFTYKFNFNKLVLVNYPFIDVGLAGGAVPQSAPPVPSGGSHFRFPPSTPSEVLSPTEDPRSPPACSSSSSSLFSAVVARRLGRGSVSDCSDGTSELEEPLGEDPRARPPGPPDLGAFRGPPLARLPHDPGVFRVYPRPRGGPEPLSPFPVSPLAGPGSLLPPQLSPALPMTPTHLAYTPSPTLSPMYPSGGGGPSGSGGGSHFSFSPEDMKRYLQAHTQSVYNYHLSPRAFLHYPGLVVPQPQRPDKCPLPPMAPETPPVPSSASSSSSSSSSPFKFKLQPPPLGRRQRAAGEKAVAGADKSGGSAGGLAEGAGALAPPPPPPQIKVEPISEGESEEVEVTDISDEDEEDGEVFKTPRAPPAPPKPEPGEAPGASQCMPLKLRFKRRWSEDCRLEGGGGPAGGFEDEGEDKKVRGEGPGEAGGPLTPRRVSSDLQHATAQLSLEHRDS
# Method in brief: as §1
# ETV3L = target: T7, ETV3L (Homo sapiens, UniProt Q6ZN32 1-361); conditions: protein: recombinant; tags: N-terminal GST; dsDNA, one strand shown
# T7 sequence: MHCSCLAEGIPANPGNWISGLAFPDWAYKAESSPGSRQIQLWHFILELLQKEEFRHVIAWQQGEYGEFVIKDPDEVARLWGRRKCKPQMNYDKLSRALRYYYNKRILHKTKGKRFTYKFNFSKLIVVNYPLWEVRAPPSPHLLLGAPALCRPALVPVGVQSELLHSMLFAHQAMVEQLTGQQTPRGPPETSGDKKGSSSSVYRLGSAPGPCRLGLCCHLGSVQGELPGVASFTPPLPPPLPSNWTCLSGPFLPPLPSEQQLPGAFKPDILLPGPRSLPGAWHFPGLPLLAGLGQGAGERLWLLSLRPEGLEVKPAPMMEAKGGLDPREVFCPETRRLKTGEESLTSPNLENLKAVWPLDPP
# Method in brief: as §1
# ETS2 = target: T8, ETS2 (Homo sapiens, UniProt P15036 1-469); conditions: protein: recombinant; tags: N-terminal GST; dsDNA, one strand shown
# T8 sequence: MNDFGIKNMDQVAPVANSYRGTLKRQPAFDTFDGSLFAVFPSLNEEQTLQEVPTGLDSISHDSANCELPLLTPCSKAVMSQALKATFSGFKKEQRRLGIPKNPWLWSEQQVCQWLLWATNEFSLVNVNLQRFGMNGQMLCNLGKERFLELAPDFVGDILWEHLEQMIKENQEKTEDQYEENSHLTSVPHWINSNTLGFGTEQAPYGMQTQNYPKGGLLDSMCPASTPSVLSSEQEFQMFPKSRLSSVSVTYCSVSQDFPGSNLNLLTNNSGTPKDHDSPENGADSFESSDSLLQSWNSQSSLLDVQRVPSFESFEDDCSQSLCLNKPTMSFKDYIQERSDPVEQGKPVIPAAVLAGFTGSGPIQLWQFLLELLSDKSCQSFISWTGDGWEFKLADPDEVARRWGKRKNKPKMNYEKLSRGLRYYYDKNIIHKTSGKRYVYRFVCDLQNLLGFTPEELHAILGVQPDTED
# Method in brief: as §1
# SPDEF = target: T9, SPDEF (Homo sapiens, UniProt O95238 1-335); conditions: protein: recombinant; tags: N-terminal GST; dsDNA, one strand shown
# T9 sequence: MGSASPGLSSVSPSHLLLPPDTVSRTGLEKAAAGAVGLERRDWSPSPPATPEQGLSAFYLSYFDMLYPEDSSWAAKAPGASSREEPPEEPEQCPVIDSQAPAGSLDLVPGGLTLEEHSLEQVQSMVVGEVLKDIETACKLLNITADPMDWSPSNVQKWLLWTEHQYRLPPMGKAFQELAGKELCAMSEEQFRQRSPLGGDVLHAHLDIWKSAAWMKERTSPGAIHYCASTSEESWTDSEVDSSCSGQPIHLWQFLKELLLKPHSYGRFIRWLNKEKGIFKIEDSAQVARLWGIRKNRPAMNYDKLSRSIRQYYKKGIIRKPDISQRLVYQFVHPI
# Method in brief: as §1
# ETV7 = target: T10, ETV7 (Homo sapiens, UniProt Q9Y603 1-341); conditions: protein: recombinant; tags: N-terminal GST; dsDNA, one strand shown
# T10 sequence: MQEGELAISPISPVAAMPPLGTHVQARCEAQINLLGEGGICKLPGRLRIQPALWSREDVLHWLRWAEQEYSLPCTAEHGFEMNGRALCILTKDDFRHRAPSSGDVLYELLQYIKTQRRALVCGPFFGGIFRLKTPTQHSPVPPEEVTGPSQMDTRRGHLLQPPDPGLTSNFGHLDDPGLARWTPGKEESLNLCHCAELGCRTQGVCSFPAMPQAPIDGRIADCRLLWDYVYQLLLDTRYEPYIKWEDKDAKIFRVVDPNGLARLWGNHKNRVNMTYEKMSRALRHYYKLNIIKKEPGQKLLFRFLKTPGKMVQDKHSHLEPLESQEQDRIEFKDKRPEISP
# Method in brief: as §1
# ELF5 = target: T11, ELF5 (Homo sapiens, UniProt Q9UKW6-2 1-255); conditions: protein: recombinant; tags: N-terminal GST; dsDNA, one strand shown
# T11 sequence: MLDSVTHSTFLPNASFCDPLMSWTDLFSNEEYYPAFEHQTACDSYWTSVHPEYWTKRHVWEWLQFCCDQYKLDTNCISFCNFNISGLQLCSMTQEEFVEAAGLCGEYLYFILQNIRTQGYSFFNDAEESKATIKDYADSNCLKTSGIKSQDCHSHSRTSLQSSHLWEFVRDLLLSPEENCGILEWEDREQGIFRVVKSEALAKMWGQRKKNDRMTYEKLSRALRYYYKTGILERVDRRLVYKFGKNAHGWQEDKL
# Method in brief: as §1
# ETV3 = target: T12, ETV3 (Homo sapiens, UniProt P41162-2 1-143); conditions: protein: recombinant; tags: N-terminal GST; dsDNA, one strand shown
# T12 sequence: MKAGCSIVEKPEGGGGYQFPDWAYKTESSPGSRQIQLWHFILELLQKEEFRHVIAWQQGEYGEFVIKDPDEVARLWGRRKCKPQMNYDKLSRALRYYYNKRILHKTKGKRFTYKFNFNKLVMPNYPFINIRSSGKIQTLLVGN
# Method in brief: as §1
# ETV6 = ETV6 (Homo sapiens, UniProt P41212 1-452); conditions: protein: recombinant; tags: N-terminal GST; dsDNA, one strand shown
# Method in brief: as §1
# CRX, sequence (O43186 whole entry): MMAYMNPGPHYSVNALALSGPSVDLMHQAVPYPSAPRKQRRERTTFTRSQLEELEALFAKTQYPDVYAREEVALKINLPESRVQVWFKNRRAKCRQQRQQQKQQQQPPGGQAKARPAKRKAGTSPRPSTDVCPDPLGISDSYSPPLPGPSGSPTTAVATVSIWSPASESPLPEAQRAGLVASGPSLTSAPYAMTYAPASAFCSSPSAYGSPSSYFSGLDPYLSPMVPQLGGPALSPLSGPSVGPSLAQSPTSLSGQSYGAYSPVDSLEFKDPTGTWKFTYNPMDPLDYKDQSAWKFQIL
# HSF1, sequence (Q00613 whole entry): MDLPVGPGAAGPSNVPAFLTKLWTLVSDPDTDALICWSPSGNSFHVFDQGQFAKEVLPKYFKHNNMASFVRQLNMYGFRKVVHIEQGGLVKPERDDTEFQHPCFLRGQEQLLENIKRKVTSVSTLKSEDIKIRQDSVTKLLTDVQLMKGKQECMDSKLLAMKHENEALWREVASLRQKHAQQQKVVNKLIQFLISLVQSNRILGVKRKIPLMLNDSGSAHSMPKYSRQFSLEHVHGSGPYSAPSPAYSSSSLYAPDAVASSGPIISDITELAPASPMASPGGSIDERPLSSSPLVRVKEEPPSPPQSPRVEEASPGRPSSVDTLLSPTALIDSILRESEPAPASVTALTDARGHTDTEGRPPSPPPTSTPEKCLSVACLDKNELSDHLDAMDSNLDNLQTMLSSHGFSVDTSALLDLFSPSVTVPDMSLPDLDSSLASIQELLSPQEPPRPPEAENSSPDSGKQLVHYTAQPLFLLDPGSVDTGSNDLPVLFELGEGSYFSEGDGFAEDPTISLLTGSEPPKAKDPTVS
# ETV6, sequence (P41212 whole entry): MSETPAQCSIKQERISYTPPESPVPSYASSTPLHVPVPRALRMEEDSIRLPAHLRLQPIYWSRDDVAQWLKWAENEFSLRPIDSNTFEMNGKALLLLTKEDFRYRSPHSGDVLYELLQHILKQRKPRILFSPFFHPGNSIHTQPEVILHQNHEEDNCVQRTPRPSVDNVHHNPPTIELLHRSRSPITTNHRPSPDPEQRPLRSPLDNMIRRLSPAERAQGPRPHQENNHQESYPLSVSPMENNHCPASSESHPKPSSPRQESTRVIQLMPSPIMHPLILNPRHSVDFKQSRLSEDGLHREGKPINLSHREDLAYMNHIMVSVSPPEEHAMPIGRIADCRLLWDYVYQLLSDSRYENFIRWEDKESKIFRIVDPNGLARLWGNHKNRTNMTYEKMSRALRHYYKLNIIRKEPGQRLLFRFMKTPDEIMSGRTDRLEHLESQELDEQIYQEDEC
# ETV1, sequence (P50549 whole entry): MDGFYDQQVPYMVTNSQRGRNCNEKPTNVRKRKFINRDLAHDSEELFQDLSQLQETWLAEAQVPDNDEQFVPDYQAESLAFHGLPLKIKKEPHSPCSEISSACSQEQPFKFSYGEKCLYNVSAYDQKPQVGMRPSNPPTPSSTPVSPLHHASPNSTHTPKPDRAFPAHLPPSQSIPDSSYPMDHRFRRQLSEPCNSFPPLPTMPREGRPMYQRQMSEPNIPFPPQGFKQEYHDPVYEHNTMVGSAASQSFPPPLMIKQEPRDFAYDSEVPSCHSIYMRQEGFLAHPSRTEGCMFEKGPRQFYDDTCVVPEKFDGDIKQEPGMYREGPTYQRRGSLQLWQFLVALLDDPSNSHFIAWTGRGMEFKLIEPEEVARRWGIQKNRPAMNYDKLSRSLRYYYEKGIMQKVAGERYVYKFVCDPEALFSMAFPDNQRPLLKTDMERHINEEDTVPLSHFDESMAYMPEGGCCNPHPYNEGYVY
# ELF4, sequence (Q99607 whole entry): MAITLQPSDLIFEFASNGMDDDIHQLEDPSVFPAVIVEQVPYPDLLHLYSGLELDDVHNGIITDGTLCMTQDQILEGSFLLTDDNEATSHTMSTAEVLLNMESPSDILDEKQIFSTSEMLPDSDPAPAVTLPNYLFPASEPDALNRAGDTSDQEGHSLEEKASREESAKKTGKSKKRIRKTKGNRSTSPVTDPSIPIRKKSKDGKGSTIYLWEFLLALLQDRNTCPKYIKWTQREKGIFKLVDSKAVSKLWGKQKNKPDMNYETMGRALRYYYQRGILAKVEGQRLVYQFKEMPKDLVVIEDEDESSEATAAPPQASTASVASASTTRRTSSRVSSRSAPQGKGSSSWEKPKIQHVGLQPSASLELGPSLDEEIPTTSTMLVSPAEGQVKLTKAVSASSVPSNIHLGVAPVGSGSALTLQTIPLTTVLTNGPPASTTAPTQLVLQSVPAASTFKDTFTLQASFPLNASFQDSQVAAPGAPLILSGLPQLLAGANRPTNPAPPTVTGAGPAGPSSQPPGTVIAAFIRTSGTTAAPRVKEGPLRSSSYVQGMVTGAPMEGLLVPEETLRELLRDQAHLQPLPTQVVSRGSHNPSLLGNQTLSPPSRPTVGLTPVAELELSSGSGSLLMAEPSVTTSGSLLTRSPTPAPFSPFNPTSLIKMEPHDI
# ETV5, sequence (P41161 whole entry): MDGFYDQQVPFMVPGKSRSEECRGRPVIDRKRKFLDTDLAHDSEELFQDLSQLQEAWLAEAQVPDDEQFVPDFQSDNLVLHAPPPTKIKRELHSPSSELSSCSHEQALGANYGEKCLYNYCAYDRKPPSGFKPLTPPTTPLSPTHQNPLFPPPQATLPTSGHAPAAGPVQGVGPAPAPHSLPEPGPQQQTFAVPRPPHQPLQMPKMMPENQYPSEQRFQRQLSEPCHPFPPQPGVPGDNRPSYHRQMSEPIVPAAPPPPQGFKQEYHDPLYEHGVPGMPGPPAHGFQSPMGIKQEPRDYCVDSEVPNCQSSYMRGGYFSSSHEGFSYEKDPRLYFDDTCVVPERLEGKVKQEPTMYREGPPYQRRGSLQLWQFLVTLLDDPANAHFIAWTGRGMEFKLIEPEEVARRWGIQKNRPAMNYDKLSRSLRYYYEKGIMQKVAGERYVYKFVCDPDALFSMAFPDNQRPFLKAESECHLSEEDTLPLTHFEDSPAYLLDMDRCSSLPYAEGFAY
sequence,measurement,setting,value
ATTCAA,binding signal,FEV,"1.27 fold enrichment (6-mer frequency, TF over GST control)"
same,binding signal,ETV5,"1.32 fold enrichment (6-mer frequency, TF over GST control)"
same,binding signal,HSF1,"1.32 fold enrichment (6-mer frequency, TF over GST control)"
same,binding signal,SPIC,"1.32 fold enrichment (6-mer frequency, TF over GST control)"
same,binding signal,ELF4,"1.34 fold enrichment (6-mer frequency, TF over GST control)"
same,binding signal,ELK4,"1.39 fold enrichment (6-mer frequency, TF over GST control)"
same,binding signal,ETV2,"1.38 fold enrichment (6-mer frequency, TF over GST control)"
same,binding signal,ELF3,"1.38 fold enrichment (6-mer frequency, TF over GST control)"
same,binding signal,CRX,"1.36 fold enrichment (6-mer frequency, TF over GST control)"
same,binding signal,ETV1,"1.32 fold enrichment (6-mer frequency, TF over GST control)"
same,binding signal,ERF,"1.38 fold enrichment (6-mer frequency, TF over GST control)"
same,binding signal,ETV3L,"1.34 fold enrichment (6-mer frequency, TF over GST control)"
same,binding signal,ETS2,"1.36 fold enrichment (6-mer frequency, TF over GST control)"
same,binding signal,SPDEF,"1.31 fold enrichment (6-mer frequency, TF over GST control)"
same,binding signal,ETV7,"1.19 fold enrichment (6-mer frequency, TF over GST control)"
same,binding signal,ELF5,"1.24 fold enrichment (6-mer frequency, TF over GST control)"
same,binding signal,ETV3,"1.37 fold enrichment (6-mer frequency, TF over GST control)"
same,binding signal,ETV6,"1.33 fold enrichment (6-mer frequency, TF over GST control)"
